Assay results as given in PubChem BioAssay AID1345085 (National Center for Advancing Translational Sciences (NCATS), 2018).
Inconclusive results are not listed. Calls of active or inactive are those of the source. The call rests on the fitted dose curve; in most records, active means well fitted cell-killing curve with a large enough effect; inconclusive means small, poorly fitted or top-dose-only effect, or effect the other way; inactive means no such curve, though single readings can be large or run the other way.

test system: Hek293T; assay: Confirmatory qHTS for gynecologic anti-cancer compounds from libraries of approved drugs and bioactive compounds; details: gynecologic cancer cell panel viability, ATPlite luminescence, 48 h; series mostly up to 57.6 µM; further: nearly all actives have a fitted effect of over 55% in size
How it was run: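 Cells (1,000/well) plated 16 h, then exposed 48 h at 37 °C to 11 concentrations (1:3) from 57.5 uM to 0.977 nM. Viability by ATPlite luminescence after 15 min; IC50 derived, with HEK 293T used for selectivity index.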
Potency means the concentration at half of the fitted maximal effect.

| SMILES | Potency |
| --- | --- |
| Nc1nccc(Oc2ccc(NC(=O)c3c[nH]cc(-c4ccc(F)cc4)c3=O)cc2F)c1Cl | 13700 nM (active) |
| FC(F)(F)c1ccc(/C=C/c2nc(COc3ccc(CCCCn4ccnn4)cc3)co2)cc1 | 19.3 nM (active) |
| O=C(c1ccc(/C=C/c2n[nH]c3ccccc23)cc1)N1CCNCC1 | 21700 nM (active) |
| Cc1ccn(-c2ccc(-c3ncco3)cc2)c(=O)c1-c1ccc2nc(N)ncc2c1 | inactive |
| CN(C)/N=N/c1nc[nH]c1C(N)=O | inactive |
| COc1cccc2c1C(=O)c1c(O)c3c(c(O)c1C2=O)C[C@@](O)(C(=O)CO)C[C@@H]3O[C@H]1C[C@H](N)[C@H](O)[C@H](C)O1 | 3850 nM (active) |
| CCC(=O)N1CCN(c2ccc(-n3c(=O)ccc4cnc5ccc(-c6cnc7ccccc7c6)cc5c43)cc2C(F)(F)F)CC1 | 49.8 nM (active) |
| C[C@@H](Oc1cc(-c2cnn(C3CCNCC3)c2)cnc1N)c1c(Cl)ccc(F)c1Cl | 21700 nM (active) |
| CN(c1nccc(=O)[nH]1)C1CCN(c2nc3ccccc3n2Cc2ccc(F)cc2)CC1 | inactive |
| Cc1cnc(Nc2ccc(CN3CCOCC3)cc2)nc1Nc1cccc(S(=O)(=O)NC(C)(C)C)c1 | 17200 nM (active) |
| Cc1cc(Nc2nc(N[C@@H](C)c3ncc(F)cn3)ncc2Cl)n[nH]1 | inactive |
| CS(=O)(=O)c1ccc(C(=O)Nc2ccc(Cl)c(-c3ccccn3)c2)c(Cl)c1 | inactive |
| Cc1ccc(C(=O)Nc2ccc(Oc3cc4cnn(C)c4cc3-c3cn[nH]c3)c(F)c2)c(=O)n1-c1ccc(F)cc1 | 1930 nM (active) |
| Cc1ccc(C(=O)N(CCCN)C(c2nc3cc(Cl)ccc3c(=O)n2Cc2ccccc2)C(C)C)cc1 (centres undefined) | 6.1 nM (active) |
| CCCCc1oc2ccccc2c1C(=O)c1cc(I)c(OCCN(CC)CC)c(I)c1 | 79400 nM (active) |
| CCc1c2c(nc3ccc(O)cc13)-c1cc3c(c(=O)n1C2)COC(=O)[C@]3(O)CC | 611 nM (active) |
| Cc1ccc(C(=O)Nc2ccc(CN3CCN(C)CC3)c(C(F)(F)F)c2)cc1C#Cc1cnc2[nH]ncc2c1 | 21700 nM (active) |
| CC(C)CC(=O)Nc1n[nH]c2c1CN(C(=O)C1CCN(C)CC1)C2(C)C | 1370 nM (active) |
| CC(C)(C(=O)NCC(F)(F)C(F)(F)F)C(=O)NC1C(=O)Nc2ccccc2-c2ccccc21 (centres undefined) | inactive |
| CC[C@@]1(O)C(=O)OCc2c1cc1n(c2=O)Cc2cc3cc(O)ccc3nc2-1 | 385 nM (active) |
| COC(C(=O)N1Cc2[nH]nc(NC(=O)c3ccc(N4CCN(C)CC4)cc3)c2C1)c1ccccc1 (centres undefined) | inactive |
| CCC1C(=O)N(C)c2cnc(Nc3ccc(C(=O)NC4CCC(N5CCN(CC6CC6)CC5)CC4)cc3OC)nc2N1C(C)C (centres undefined) | 61.1 nM (active) |
| COc1cc2c(cc1-c1c(C)noc1C)ncc1[nH]c(=O)n(C(C)c3ccccn3)c12 (centres undefined) | inactive |
| CCC1C(=O)N(C)c2cnc(Nc3ccc(C(=O)NC4CCN(C)CC4)cc3OC)nc2N1C1CCCC1 (centres undefined) | 19.3 nM (active) |
